# Data reported in publication PMC7862700, “An all-to-all approach to the identification of sequence-specific readers for epigenetic DNA modifications on cytosine”.
# How the values were obtained:
# Assay in all cases: DAPPL (digital affinity profiling via proximity ligation, sequencing); 10 mM Tris-HCl pH 7.5, 50 mM NaCl, 1 mM DTT, 4% glycerol, room temperature, 30 min; GST-TFs on glutathione beads, 16-mer random dsDNA library, 0.1% formaldehyde crosslink after washing; high values mean tight binding
# [1] = biological target: T1, FEV (Homo sapiens, UniProt Q99581 1-238); details: protein: recombinant; tags: N-terminal GST; dsDNA, one strand shown
# T1 sequence: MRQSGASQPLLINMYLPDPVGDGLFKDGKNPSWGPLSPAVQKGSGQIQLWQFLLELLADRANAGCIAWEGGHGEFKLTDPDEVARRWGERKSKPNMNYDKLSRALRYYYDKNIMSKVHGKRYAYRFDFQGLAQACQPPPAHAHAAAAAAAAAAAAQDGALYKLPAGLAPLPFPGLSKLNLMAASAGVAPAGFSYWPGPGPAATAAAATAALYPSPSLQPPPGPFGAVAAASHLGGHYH
# Outline: (§1)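 After expression in yeast as GST fusions, human transcription factors were bound to glutathione beads, DNA-barcoded and mixed with a tag-only sample. The pools were incubated with 200 nmole of a 16-mer random double-stranded DNA library in Tris/NaCl/DTT/glycerol buffer (30 min, room temperature), washed and crosslinked with 0.1% formaldehyde. Proximity ligation with BsaI/T4 ligase ran for 1 h at 37 °C, before PCR amplification and sequencing on an Illumina NextSeq500. Binding signal is a hexamer's read frequency for a factor divided by its frequency for the tag-only sample.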
# [2] = biological target: ETV5 (Homo sapiens, UniProt P41161 1-510); details: protein: recombinant; tags: N-terminal GST; dsDNA, one strand shown
# Outline: as §1
# [3] = biological target: HSF1 (Homo sapiens, UniProt Q00613 1-529); details: protein: recombinant; tags: N-terminal GST; chain copies: 3; dsDNA, one strand shown
# Outline: as §1
# [4] = biological target: T2, SPIC (Homo sapiens, UniProt Q8N5J4 1-248); details: protein: recombinant; tags: N-terminal GST; dsDNA, one strand shown
# T2 sequence: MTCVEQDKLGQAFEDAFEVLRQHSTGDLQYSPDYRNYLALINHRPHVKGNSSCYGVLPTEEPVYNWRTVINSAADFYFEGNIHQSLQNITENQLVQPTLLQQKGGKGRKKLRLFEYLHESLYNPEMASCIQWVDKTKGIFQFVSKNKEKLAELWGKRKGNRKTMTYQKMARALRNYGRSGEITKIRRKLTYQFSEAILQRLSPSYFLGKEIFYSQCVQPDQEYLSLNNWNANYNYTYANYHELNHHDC
# Outline: as §1
# [5] = biological target: ELF4 (Homo sapiens, UniProt Q99607 1-663); details: protein: recombinant; tags: N-terminal GST; dsDNA, one strand shown
# Outline: as §1
# [6] = biological target: T3, ELK4 (Homo sapiens, UniProt P28324-2 1-405); details: protein: recombinant; tags: N-terminal GST; dsDNA, one strand shown
# T3 sequence: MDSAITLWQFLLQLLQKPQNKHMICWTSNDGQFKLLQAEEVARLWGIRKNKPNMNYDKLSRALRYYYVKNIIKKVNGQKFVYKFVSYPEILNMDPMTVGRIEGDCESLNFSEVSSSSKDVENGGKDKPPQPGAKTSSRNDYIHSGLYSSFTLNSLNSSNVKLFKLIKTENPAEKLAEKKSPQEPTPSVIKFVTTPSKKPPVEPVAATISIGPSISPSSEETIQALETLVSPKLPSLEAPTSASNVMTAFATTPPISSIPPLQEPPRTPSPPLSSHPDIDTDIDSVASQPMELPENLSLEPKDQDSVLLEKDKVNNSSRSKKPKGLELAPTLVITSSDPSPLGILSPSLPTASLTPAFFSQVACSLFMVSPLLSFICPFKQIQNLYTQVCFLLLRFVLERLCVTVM
# Outline: as §1
# [7] = biological target: T4, ETV2 (Homo sapiens, UniProt O00321 1-342); details: protein: recombinant; tags: N-terminal GST; dsDNA, one strand shown
# T4 sequence: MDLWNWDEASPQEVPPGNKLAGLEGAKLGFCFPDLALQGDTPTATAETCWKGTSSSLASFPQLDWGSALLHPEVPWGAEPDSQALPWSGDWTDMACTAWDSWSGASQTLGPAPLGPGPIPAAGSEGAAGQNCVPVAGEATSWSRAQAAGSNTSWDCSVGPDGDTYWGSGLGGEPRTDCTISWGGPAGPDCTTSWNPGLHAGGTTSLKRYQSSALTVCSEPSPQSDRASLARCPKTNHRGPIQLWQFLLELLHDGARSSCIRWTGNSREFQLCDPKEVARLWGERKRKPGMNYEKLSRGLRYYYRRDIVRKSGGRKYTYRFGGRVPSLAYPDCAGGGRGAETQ
# Outline: as §1
# [8] = biological target: T5, ELF3 (Homo sapiens, UniProt P78545 1-371); details: protein: recombinant; tags: N-terminal GST; dsDNA, one strand shown
# T5 sequence: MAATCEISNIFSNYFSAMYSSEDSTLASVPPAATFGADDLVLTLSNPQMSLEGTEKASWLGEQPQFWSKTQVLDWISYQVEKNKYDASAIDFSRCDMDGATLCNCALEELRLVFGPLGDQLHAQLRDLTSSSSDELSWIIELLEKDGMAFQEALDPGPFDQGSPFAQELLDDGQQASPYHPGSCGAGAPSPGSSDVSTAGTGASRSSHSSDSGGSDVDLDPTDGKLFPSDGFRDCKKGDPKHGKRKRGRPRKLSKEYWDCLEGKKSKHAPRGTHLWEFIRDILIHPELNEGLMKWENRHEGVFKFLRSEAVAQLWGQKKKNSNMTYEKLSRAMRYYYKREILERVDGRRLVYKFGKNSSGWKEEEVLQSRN
# Outline: as §1
# [9] = biological target: CRX (Homo sapiens, UniProt O43186 1-299); details: protein: recombinant; tags: N-terminal GST; dsDNA, one strand shown
# Outline: as §1
# [10] = biological target: ETV1 (Homo sapiens, UniProt P50549 1-477); details: protein: recombinant; tags: N-terminal GST; dsDNA, one strand shown
# Outline: as §1
# [11] = biological target: T6, ERF (Homo sapiens, UniProt P50548 1-548); details: protein: recombinant; tags: N-terminal GST; dsDNA, one strand shown
# T6 sequence: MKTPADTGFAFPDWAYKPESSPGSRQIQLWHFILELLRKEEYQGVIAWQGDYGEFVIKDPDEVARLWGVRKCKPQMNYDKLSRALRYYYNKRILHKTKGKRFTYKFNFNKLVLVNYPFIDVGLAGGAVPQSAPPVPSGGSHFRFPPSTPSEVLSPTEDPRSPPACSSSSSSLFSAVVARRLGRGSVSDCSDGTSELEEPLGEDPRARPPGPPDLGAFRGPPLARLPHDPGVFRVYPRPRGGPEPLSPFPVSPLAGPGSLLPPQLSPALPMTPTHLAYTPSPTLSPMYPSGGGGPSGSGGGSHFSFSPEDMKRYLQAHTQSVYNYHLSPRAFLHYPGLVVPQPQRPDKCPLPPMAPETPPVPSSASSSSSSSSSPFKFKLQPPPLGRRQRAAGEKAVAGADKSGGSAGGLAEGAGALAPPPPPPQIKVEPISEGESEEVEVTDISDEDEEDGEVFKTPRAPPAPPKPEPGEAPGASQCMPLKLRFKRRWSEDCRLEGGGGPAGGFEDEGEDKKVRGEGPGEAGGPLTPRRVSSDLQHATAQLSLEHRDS
# Outline: as §1
# [12] = biological target: T7, ETV3L (Homo sapiens, UniProt Q6ZN32 1-361); details: protein: recombinant; tags: N-terminal GST; dsDNA, one strand shown
# T7 sequence: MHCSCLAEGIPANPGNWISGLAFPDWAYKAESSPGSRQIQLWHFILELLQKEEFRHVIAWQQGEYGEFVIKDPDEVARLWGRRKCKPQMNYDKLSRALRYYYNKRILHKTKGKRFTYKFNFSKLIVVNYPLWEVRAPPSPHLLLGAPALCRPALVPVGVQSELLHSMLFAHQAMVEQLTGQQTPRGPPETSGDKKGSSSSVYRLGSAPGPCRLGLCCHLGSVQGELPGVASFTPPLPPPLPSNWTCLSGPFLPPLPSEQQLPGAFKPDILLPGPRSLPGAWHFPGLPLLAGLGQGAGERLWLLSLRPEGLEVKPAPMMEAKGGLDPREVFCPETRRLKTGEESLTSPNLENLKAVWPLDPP
# Outline: as §1
# [13] = biological target: T8, ETS2 (Homo sapiens, UniProt P15036 1-469); details: protein: recombinant; tags: N-terminal GST; dsDNA, one strand shown
# T8 sequence: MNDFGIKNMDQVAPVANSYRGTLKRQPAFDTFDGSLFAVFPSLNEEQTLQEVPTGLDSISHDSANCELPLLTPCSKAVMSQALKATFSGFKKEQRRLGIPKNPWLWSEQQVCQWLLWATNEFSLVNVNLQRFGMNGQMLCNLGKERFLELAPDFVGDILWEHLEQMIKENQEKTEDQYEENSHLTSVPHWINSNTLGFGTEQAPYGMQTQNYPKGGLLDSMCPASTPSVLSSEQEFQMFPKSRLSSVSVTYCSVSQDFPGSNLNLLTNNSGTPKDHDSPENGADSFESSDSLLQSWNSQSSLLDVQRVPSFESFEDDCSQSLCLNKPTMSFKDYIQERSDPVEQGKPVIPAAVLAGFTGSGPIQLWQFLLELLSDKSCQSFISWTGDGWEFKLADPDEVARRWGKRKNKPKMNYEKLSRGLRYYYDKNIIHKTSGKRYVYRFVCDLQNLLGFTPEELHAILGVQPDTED
# Outline: as §1
# [14] = biological target: T9, SPDEF (Homo sapiens, UniProt O95238 1-335); details: protein: recombinant; tags: N-terminal GST; dsDNA, one strand shown
# T9 sequence: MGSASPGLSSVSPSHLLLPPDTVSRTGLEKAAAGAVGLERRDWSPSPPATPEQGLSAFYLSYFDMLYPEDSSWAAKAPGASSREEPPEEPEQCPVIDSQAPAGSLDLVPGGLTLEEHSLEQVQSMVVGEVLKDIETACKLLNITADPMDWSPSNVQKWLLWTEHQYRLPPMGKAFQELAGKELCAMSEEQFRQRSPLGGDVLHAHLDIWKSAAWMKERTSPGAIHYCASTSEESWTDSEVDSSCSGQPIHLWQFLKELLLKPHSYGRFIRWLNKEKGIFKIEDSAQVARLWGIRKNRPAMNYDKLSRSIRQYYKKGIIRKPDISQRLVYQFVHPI
# Outline: as §1
# [15] = biological target: T10, ETV7 (Homo sapiens, UniProt Q9Y603 1-341); details: protein: recombinant; tags: N-terminal GST; dsDNA, one strand shown
# T10 sequence: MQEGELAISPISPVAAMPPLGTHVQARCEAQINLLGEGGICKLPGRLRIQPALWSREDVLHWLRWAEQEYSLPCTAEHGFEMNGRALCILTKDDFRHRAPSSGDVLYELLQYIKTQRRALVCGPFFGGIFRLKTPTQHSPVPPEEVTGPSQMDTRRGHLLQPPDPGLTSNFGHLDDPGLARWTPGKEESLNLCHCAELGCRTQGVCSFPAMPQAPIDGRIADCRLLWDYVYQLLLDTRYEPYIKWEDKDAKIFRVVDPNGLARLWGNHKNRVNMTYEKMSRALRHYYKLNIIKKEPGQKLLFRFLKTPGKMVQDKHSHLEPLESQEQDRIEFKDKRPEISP
# Outline: as §1
# [16] = biological target: T11, ELF5 (Homo sapiens, UniProt Q9UKW6-2 1-255); details: protein: recombinant; tags: N-terminal GST; dsDNA, one strand shown
# T11 sequence: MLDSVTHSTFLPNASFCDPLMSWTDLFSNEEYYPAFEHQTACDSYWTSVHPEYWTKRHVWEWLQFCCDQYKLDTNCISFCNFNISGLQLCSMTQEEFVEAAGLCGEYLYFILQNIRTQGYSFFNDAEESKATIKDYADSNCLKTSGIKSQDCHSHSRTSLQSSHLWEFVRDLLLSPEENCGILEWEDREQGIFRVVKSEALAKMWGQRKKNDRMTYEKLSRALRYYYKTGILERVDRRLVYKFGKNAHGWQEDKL
# Outline: as §1
# [17] = biological target: T12, ETV3 (Homo sapiens, UniProt P41162-2 1-143); details: protein: recombinant; tags: N-terminal GST; dsDNA, one strand shown
# T12 sequence: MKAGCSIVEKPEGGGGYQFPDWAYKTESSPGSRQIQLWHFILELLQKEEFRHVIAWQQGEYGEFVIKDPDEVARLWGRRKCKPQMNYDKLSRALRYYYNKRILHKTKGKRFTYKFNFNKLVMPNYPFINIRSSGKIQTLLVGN
# Outline: as §1
# [18] = biological target: ETV6 (Homo sapiens, UniProt P41212 1-452); details: protein: recombinant; tags: N-terminal GST; dsDNA, one strand shown
# Outline: as §1
# ETV5, sequence (P41161 whole entry): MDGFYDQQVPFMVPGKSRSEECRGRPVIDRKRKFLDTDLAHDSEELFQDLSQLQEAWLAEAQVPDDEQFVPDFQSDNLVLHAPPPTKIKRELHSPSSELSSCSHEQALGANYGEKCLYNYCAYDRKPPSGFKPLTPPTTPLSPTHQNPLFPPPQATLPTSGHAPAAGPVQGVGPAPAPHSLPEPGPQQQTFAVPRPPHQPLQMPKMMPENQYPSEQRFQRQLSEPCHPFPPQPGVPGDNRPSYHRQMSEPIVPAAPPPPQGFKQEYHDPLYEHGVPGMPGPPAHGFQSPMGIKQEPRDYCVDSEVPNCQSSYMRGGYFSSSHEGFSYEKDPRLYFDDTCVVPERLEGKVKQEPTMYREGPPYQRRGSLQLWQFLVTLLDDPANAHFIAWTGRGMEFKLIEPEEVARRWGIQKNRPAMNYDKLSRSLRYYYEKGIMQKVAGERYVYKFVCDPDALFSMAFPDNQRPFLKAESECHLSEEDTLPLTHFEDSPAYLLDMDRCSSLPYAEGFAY
# ETV1, sequence (P50549 whole entry): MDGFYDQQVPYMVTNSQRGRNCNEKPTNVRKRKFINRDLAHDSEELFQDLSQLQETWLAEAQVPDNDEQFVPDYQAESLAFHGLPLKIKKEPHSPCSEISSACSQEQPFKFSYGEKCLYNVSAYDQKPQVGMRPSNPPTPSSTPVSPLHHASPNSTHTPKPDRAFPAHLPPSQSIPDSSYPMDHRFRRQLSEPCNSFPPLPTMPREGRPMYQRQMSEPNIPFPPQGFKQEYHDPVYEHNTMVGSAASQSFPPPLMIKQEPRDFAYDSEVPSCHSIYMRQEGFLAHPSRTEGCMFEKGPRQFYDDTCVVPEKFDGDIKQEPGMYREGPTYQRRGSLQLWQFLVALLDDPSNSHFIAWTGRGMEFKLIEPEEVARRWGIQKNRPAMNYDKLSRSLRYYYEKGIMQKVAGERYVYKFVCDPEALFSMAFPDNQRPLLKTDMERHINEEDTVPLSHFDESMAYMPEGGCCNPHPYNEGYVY
# ETV6, sequence (P41212 whole entry): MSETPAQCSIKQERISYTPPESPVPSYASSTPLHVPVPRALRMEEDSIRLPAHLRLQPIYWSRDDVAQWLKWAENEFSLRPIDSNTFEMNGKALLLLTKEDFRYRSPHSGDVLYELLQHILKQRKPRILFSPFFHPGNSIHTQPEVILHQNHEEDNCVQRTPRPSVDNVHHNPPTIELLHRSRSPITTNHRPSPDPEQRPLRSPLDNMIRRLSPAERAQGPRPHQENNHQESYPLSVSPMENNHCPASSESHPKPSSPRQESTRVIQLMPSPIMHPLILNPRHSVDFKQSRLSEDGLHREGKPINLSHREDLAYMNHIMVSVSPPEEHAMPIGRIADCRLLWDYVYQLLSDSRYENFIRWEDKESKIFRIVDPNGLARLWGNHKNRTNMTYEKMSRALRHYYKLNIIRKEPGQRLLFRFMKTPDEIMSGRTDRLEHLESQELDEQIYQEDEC
# ELF4, sequence (Q99607 whole entry): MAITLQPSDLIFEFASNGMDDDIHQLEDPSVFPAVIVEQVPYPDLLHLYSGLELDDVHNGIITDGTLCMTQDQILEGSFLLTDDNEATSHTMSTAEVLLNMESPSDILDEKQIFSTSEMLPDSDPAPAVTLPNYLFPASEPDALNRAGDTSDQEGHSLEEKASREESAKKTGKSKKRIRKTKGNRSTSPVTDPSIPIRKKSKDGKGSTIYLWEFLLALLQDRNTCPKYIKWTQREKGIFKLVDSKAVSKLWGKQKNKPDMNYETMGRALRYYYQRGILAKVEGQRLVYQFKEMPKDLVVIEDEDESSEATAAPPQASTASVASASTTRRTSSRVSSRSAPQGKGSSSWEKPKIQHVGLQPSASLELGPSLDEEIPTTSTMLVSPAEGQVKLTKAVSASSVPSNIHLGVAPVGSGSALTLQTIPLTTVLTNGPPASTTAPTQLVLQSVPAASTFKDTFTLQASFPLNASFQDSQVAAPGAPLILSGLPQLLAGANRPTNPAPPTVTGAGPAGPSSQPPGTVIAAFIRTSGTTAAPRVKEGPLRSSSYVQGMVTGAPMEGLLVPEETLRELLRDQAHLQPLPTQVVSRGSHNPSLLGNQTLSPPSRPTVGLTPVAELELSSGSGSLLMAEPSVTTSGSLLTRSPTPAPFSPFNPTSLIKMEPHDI
# HSF1, sequence (Q00613 whole entry): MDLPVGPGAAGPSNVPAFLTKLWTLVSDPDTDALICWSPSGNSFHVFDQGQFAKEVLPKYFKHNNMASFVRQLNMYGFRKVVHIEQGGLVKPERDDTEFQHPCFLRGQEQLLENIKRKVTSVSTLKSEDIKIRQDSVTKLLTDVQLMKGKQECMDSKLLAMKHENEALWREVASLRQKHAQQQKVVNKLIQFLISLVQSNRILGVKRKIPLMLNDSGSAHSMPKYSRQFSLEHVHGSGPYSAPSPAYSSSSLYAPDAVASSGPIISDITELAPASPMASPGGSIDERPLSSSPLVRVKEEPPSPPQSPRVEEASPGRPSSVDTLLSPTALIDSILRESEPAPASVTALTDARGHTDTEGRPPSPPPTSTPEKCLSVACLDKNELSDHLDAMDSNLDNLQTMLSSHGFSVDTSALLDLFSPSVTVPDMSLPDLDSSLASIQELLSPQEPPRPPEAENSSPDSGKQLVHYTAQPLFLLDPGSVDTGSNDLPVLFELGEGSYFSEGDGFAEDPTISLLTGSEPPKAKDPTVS
# CRX, sequence (O43186 whole entry): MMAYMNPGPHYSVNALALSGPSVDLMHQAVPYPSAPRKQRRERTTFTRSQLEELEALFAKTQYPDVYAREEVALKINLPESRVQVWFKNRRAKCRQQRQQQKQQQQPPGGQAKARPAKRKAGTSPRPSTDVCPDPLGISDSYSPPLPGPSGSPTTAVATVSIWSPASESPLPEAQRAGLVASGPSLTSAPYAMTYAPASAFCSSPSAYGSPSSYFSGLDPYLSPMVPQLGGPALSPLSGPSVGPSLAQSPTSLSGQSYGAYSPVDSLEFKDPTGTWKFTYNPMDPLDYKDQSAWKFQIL
sequence,measurement,setting,value
CCCCTC,binding signal,[1],"1.41 fold enrichment (6-mer frequency, TF over GST control)"
same,binding signal,[2],"1.37 fold enrichment (6-mer frequency, TF over GST control)"
same,binding signal,[3],"1.13 fold enrichment (6-mer frequency, TF over GST control)"
same,binding signal,[4],"1.17 fold enrichment (6-mer frequency, TF over GST control)"
same,binding signal,[5],"1.48 fold enrichment (6-mer frequency, TF over GST control)"
same,binding signal,[6],"1.5 fold enrichment (6-mer frequency, TF over GST control)"
same,binding signal,[7],"1.49 fold enrichment (6-mer frequency, TF over GST control)"
same,binding signal,[8],"1.35 fold enrichment (6-mer frequency, TF over GST control)"
same,binding signal,[9],"1.14 fold enrichment (6-mer frequency, TF over GST control)"
same,binding signal,[10],"1.51 fold enrichment (6-mer frequency, TF over GST control)"
same,binding signal,[11],"1.43 fold enrichment (6-mer frequency, TF over GST control)"
same,binding signal,[12],"1.4 fold enrichment (6-mer frequency, TF over GST control)"
same,binding signal,[13],"1.33 fold enrichment (6-mer frequency, TF over GST control)"
same,binding signal,[14],"1.33 fold enrichment (6-mer frequency, TF over GST control)"
same,binding signal,[15],"1.24 fold enrichment (6-mer frequency, TF over GST control)"
same,binding signal,[16],"1.24 fold enrichment (6-mer frequency, TF over GST control)"
same,binding signal,[17],"1.28 fold enrichment (6-mer frequency, TF over GST control)"
same,binding signal,[18],"1.28 fold enrichment (6-mer frequency, TF over GST control)"
